High-throughput results from PubChem BioAssay.
In the library only some 10% were active in any assay of this set; here they are far more common.
Gal4-VP16 FLuc: Gal4-VP16 reporter inhibition counter-screen; Drosophila S2 Gal4-VP16 UAS-luciferase, luminescence, 20 h; Potency, µM (series often up to 53.6 µM), for inactives: top-dose activity, negative = inhibition, most hits filed as inhibitors; 310,000 compounds, 3.5% hits; AID 2546;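 further: Gal4-VP16 expression switched on by copper sulfate through the metallothionein promoter; on the % scale 0 is the no-effect control and ±100 the full control effect; nearly all actives have a fitted effect of over 50% in size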
KB-3-1 tox: kills parental KB-3-1 adenocarcinoma cells; KB-3-1 viability, CellTiter-Glo ATP luminescence, 72 h; Potency, µM (series often up to 46.1 µM), usual class: cytotoxic; 400,000 compounds, 1.4% hits; AID 1347075; further: on the % scale 0 is the no-effect control and ±100 the full control effect; nearly all actives have a fitted effect of over 60% in size
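Cytotoxicity in the drug-sensitive parental line KB-3-1 was scored as loss of CellTiter-Glo luminescence following 72 h incubation with compound. Values come from curve fitting of normalized concentration-response data.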
MCF10A rereplic: inducers of DNA re-replication in MCF 10A breast cells; AID 624296; Potency, µM (titrated, usually from 46.1 µM), for inactives: at the highest dose activity, positive = re-replication, most hits filed as activators; MCF 10A DNA re-replication, Hoechst nuclear intensity, 48 h; 350,000 compounds, 2.9% hits; further: % of control where 0% means no effect; nearly all actives have a fitted effect of over 50% in size
SW480 rerep: induces DNA re-replication in SW480 colon adenocarcinoma cells; SW480 DNA re-replication, Hoechst DNA content imaging, 48 h; Potency, µM (titrated, usually from 46.1 µM), without a hit: top-dose re-replication activation, actives largely listed as activators; 340,000 compounds, 1.8% hits; further: % of control where 0% means no effect; nearly all actives have a fitted effect of over 55% in size
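250 cells/well; 23 nL cpd via pin tool; 48 hr, 37 C, 5% CO2; Hoechst 40 min; imager read of total nuclear intensity, ex 405/em 500-530 nm.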
RORg inh: blocks mouse ROR gamma transcriptional activity | P51450 | Drosophila S2 Gal4-RORgamma UAS-luciferase reporter, 20 h | Potency, µM (series often up to 53.6 µM), inactives show top-dose activity change, negative = inhibition, usual class: inhibitors | 310,000 compounds, 5.4% hits; further: on the % scale 0 is the no-effect control and ±100 the full control effect; nearly all actives have a fitted effect of over 60% in size
Target sequence (P51450 whole entry, looked up, the tested form may be a part): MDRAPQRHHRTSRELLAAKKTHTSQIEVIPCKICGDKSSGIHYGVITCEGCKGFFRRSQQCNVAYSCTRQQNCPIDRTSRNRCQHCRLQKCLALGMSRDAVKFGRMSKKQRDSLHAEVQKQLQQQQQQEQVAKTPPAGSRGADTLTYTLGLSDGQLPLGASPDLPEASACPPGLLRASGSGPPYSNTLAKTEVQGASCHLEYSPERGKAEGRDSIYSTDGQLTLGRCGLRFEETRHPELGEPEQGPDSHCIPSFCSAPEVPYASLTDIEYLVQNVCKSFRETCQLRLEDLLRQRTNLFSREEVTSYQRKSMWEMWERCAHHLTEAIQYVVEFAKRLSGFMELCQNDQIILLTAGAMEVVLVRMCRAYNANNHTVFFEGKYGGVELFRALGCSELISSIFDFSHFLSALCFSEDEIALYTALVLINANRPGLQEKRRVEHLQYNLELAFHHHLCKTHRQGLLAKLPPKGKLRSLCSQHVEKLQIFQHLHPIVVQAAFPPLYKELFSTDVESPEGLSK
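Stably transfected Drosophila Schneider cells are the test system, with ROR gamma fused to Gal4 and luciferase under UAS control; luminescence is read after 20 hr of 700 uM copper sulfate induction at ambient temperature.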
KB-V1 MDR tox: KB-V1 MDR subline cytotoxicity; KB-V1 MDR cells viability, CellTiter-Glo, 72 h; Potency, µM (titrated, usually from 46.1 µM), usual class: cytotoxic; 400,000 compounds, 3.4% hits; further: on the % scale 0 is the no-effect control and ±100 the full control effect; nearly all actives have a fitted effect of over 60% in size
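Cells of the MDR subline KB-V1 are plated, dosed with compound at multiple concentrations, and incubated 72 h at 37 degrees C; CellTiter-Glo is then added and luminescence read after 10 min.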
Starred values were filed as active, the others as inactive; i = inactive; ? = inconclusive; . = no result shown; ! = a repeat was not active; [ ] = remark or other dose. The call rests on the fitted dose curve; in most records, active means well fitted curve in the direction sought with a large enough effect; inconclusive means small, poorly fitted or top-dose-only effect, or another doubt; inactive means no such curve, though single readings can be large; an effect the other way counts as inactive or inconclusive. Potency means the concentration at half of the fitted maximal effect.

SMILES	Gal4-VP16 FLuc	KB-3-1 tox	MCF10A rereplic	SW480 rerep	RORg inh	KB-V1 MDR tox
CCCCCCOc1ccc(C(=O)n2cnc(N)n2)cc1	16%	i	23µM*	-4%	21%	i
O=C(N/N=C/c1c(O)n(Cc2ccc(F)cc2)c(=O)[nH]c1=O)c1ccccc1	12%	?	-19%	24%	13µM*	i
CCCCC/C=C\C/C=C\C/C=C\C/C=C\CCCC(=O)NCCc1ccc(O)c(O)c1	-28%	.	.	.	11µM*!	.
O=C(c1cc(C(=O)NCc2ccc(Cl)cc2)c(=O)n(Cc2ccc(Cl)cc2)c1)c1cc(F)ccc1O	-20%	?	11%	11%	?	7.3µM*
C[C@]12CCC(=O)C=C1CCC1C2CC[C@@]2(C)C1CC[C@@H]2O (stereo partly drawn)	.	4.6µM*	5%	5%	.	2.3µM*
CC12CCC3C(CCCC4CC(=O)CCC43C)C1CCC2O (stereo not drawn)	.	?	12%	-7%	.	7.3µM*
COc1ccc(OCc2n[nH]c(=S)n2Cc2ccco2)cc1	?	i	28%	0%	5.6µM*	i
COC(=O)[C@]1(C)CC[C@@]2(C)CC[C@@]3(C)C4=CC=C5C(=CC(=O)C(O)=C5C)[C@@]4(C)CC[C@@]3(C)C2C1 (stereo partly drawn)	3.5µM*	.	.	.	4µM*	.
Cc1nc2ccccc2c(=O)n1-c1ccccc1[N+](=O)[O-]	23%	i	-3%	-4%	-15%	i
CC(=O)OCC1=C[C@H]2[C@@H]3C(C)(C)[C@]3(OC(=O)Cc3ccccc3)C[C@@H](C)[C@]2(O)[C@@H]2C=C(C)C(=O)[C@@]2(O)C1	?	.	.	.	-25%	.
ClCCCCl	5%	.	.	.	-2%	.
COc1ccc(NC(=O)CCOc2cc(C)ccc2C)cc1S(=O)(=O)N1CCCCC1	.	?	?	1%	.	?
O=c1[nH]c(=S)n(CCC2=CCCCC2)c(O)c1C=NCc1cccnc1	-7%	.	.	.	-24%	.
O=C1NC(=O)C2(CCCc3ccc(N(CCCl)CCCl)cc32)N1 (stereo not drawn)	.	i	18µM*	16µM*	.	i
CC1OC(OC2C(O)CC(OC3C(O)CC(OC4CCC5(C)C(CCC6C5CCC5(C)C(C7=CC(=O)OC7)CCC65O)C4)OC3C)OC2C)CC(O)C1O (stereo not drawn)	-7%	.	?	?	1.1µM*	.
CCCCCOC(=O)c1ccccc1C(=O)OCCCCC	-5%	.	.	.	20%	.
O=C(Oc1ccccc1)N1CCC2(CCCN(Cc3nccs3)C2)CC1	2%	.	.	.	27%	.
CCN(CC)C(=O)c1ccc(NC(=O)CCn2nc(-c3ccc(Cl)cc3)c3ccccc3c2=O)cc1	.	i	.	.	.	i
O=C(Nc1ccc2c(c1)OCCO2)c1cccn(Cc2cccc(F)c2)c1=O	.	i	.	.	.	i
C/C(=N\NC(=O)c1ccccc1O)c1c(O)n(C2CCCCC2)c(=O)[nH]c1=O	11µM*	i	2%	3%	5µM*	i
C[C@@H]1CC2C3CC=C4C[C@@H](O)CC[C@]4(C)C3CC[C@]2(C)[C@H]1O (stereo partly drawn)	.	?	-1%	13%	.	?
O=[N+]([O-])C(Br)Br	11µM*	.	.	.	13µM*	.
c1cc(CN2CCCC3(CCNCC3)C2)ccn1	3%	.	.	.	8%	.
O=[N+]([O-])c1cc(I)c(O)c(I)c1	-13%	.	?	-7%	11%[10 µM]	.
COc1ccccc1N1CCN(Cc2cc(C)c(C)cc2O)CC1	12%	i	?	4%	32%	?
SMILES	Gal4-VP16 FLuc	KB-3-1 tox	MCF10A rereplic	SW480 rerep	RORg inh	KB-V1 MDR tox
CC[C@@H](CO)NC(=O)[C@H]1C=C2c3cccc4[nH]cc(c34)C[C@H]2N(C)C1	6%	.	.	.	-17%	.
COc1ccc(-c2oc3cc(OC)ccc3c(=O)c2O)cc1	7.9µM*	.	.	.	5µM*	.
C=CCN1CCC2(C)c3cc(O)ccc3C[C@H]1[C@H]2C	2%	.	.	.	-8%	.
CCCCn1c(-c2nn(C)cc2Cl)n[nH]c1=S	?	i	-4%	-6%	13µM*	i
O=C1NC(=O)C(=Cc2cccc(OCCOc3ccccc3)c2)C(=O)N1	?	i	0%	7%	?	i
O=C1c2cccc3cccc(c23)C(=O)N1CCN1CCN(C(=S)Nc2ccccc2)CC1	?	i	10%	14%	14µM*	18µM*
Cc1cc(C)cc(N2C(=O)NC(=O)/C(=C/c3cccn3-c3ccc(Cl)cc3)C2=O)c1	11µM*	i	16µM*	9%	32µM*	i
C[C@]12CC[C@H]3[C@@H](CCC4=CC(=O)CC[C@@H]43)[C@@H]1CC[C@@H]2O	2%	10µM*	2%	-29%	-19%	2.3µM*
CCCCc1nc2ccccc2c(=O)n1-c1ccc(Cl)cc1[N+](=O)[O-]	-8%	i	-2%	-1%	4%	4.1µM*
Clc1ccccc1C(c1ccccc1)(c1ccccc1)n1cccn1	3%	.	.	.	2%	.
C#C[C@]1(O)CC[C@H]2[C@@H]3CCC4=CC(=O)CCC4(C)[C@H]3CCC21C (stereo partly drawn)	4%	.	2%	1%	-16%	.
Clc1ccccc1NC1=NCCCS1	1%	i	?	-8%	-8%	i
FC(F)OC(F)(F)C(F)Cl (stereo not drawn)	6%	.	4%	-6%	-2%	.
CCCCCn1c(=O)c(C(=O)Nc2ccccc2S(N)(=O)=O)c(O)c2ccccc21	-10%	10µM*	4.1µM*	3.7µM*	13%	?
CC1=CC(C)CC(C)OC(=O)CC(c2ccc(O)cc2)NC(=O)C(Cc2c(Br)[nH]c3ccccc23)N(C)C(=O)C(C)NC(=O)C(C)C1 (stereo not drawn)	.	0.18µM*	?	0.12µM*	.	1.6µM*
CCN(CC)CCO[C@H]1CC[C@@]2(C)C(=CC[C@@H]3[C@H]2CC[C@]2(C)C(=O)CC[C@H]32)C1	-2%	.	12%	-4%	0%	.
CN1CCN(c2cccc3c2C(=O)c2ccccc2C3=O)CC1	-3%	?	-1%	-2%	?	18µM*
CCC1CN2CCc3cc(OC)c(OC)cc3C2CC1CC1NCCc2c1[nH]c1ccc(O)cc21 (stereo not drawn)	.	0.41µM*	?	?	.	i
COC(=O)C1=C(c2cccc(OC)c2OC)C[C@@H]2CC[C@H]1N2C(=O)NCCNC(C)=O	.	i	-7%	1%	.	?
COc1ccc(-c2nc3ccccc3c(=O)n2-c2nccs2)cc1	?	i	6%	-18%	6.3µM*	i
COc1ccccc1CCNCc1ccc(OC)c(OC)c1OC	4%	i	1%	2%	9%	i
NC(=O)c1ncn(C2OC(CO)C(O)C2O)n1 (stereo not drawn)	-9%	.	-1%	-3%	-18%	.
